# Reference: PubChem BioAssay AID1345085 (National Center for Advancing Translational Sciences (NCATS), 2018)
# Records with an inconclusive call do not appear. A call without a number means that no potency is given here. The source made the active and inactive calls. The call rests on the fitted dose curve; in most records, active means well fitted cell-killing curve with a large enough effect; inconclusive means small, poorly fitted or top-dose-only effect, or effect the other way; inactive means no such curve, though single readings can be large or run the other way.
# Test system: C33A
# Experiment: Confirmatory qHTS for gynecologic anti-cancer compounds from libraries of approved drugs and bioactive compounds; further: nearly all actives have a fitted effect of over 55% in size
# Details: gynecologic cancer cell panel viability, ATPlite luminescence, 48 h; series mostly up to 57.6 µM
# How it was run: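 IC50 values derive from an ATPlite ATP-content luminescence assay following 48 h treatment at 37 C. Each compound ran as an 11-concentration, threefold series (57.5 uM to 0.977 nM); HEK 293T served as control line for selectivity index.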
# Potency means the concentration at half of the fitted maximal effect.
row,Compound,Potency
1,C/C=C(/C)C(=O)O[C@H]1C(C)=C2[C@H]([C@@H]1OC(=O)CCCCCCC)[C@@](C)(OC(C)=O)C[C@H](OC(=O)CCC)[C@@]1(O)[C@H]2OC(=O)[C@@]1(C)O,21.7 µM (active)
2,CCC(=O)O[C@H]1CC[C@H]2[C@@H]3CCC4=CC(=O)CC[C@]4(C)[C@H]3CC[C@]12C,inactive
3,CCN1CCN(C(=O)Cc2ccc(Nc3ncc(F)c(Nc4ccc(C(=O)Nc5ccccc5Cl)cc4)n3)cc2)CC1,inactive
4,C[C@]12CC[C@H]3[C@@H](CCC4=CC(=O)CC[C@@H]43)[C@@H]1CC[C@@H]2OC(=O)CCc1ccccc1,inactive
5,CCNC(=O)C[C@@H]1N=C(c2ccc(Cl)cc2)c2cc(OC)ccc2-n2c(C)nnc21,inactive
6,Cc1sc2c(c1C)C(c1ccc(Cl)cc1)=NC(CC(=O)OC(C)(C)C)c1nnc(C)n1-2 (stereo unspecified),inactive
